Tests used:
Test in all cases: log2 ratio of Biotin-Ahx-Ub-VS probe labelling (fragment/DMSO); higher = less target engagement (more negative = stronger competition), active = hit call of the paper (q ≤ 0.05, log2 ratio ≤ -1)
Conditions in all cases: compound concentration: 200 uM; treatment time: 3 h
[1] = molecular target: USP34 (UniProt Q70CQ2)
How it was run: (§1)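 HEK293T lysate (495 µg per sample, in Tris/CHAPS/IGEPAL buffer with protease inhibitors) was treated in triplicate with fragment at 200 µM or with DMSO for 3 h. It was then treated with Biotin-Ahx-Ub-VS (0.5 µM final) for 1 h. Labelled DUBs were NeutrAvidin-enriched, digested with LysC and trypsin, and run by diaPASEF LC-MS/MS. Spectronaut label-free quantities were global-median-normalised. Values are average log2 ratios fragment/DMSO by unpaired t-test, using proteins with ≥2 unique peptides.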

[2] = molecular target: T1, USP36 (UniProt Q9P275)
T1 sequence (whole entry): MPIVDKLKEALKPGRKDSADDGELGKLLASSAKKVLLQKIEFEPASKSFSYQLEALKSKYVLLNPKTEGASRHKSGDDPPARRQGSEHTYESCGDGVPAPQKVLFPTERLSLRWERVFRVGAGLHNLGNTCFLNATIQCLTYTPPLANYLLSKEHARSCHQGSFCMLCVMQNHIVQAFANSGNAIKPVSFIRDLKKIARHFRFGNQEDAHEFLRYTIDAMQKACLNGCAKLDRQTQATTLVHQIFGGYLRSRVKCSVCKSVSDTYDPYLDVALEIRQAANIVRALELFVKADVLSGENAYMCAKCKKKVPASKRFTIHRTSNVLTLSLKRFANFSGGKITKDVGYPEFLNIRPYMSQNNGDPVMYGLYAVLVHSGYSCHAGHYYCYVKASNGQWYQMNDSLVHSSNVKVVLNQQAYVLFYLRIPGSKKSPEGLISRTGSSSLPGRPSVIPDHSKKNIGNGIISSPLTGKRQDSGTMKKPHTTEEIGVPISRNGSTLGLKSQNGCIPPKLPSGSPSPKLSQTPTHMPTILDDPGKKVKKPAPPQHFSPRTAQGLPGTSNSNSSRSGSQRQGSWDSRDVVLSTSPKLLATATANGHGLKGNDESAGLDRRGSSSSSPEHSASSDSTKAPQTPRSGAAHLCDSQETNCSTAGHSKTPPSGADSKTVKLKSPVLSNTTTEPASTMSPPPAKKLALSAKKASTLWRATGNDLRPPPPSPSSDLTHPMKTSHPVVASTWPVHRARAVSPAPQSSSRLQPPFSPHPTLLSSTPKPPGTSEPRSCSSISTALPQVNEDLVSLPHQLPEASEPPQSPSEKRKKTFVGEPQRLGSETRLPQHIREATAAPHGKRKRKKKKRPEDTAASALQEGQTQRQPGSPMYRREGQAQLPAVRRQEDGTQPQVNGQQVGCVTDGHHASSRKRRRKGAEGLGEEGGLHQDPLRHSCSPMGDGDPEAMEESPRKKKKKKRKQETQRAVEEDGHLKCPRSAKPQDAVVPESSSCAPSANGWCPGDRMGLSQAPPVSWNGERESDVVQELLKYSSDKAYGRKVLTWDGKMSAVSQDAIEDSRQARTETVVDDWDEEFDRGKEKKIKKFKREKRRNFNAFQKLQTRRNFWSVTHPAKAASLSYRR
How it was run: as §1

[3] = molecular target: T2, USP38 (UniProt Q8NB14)
T2 sequence (whole entry): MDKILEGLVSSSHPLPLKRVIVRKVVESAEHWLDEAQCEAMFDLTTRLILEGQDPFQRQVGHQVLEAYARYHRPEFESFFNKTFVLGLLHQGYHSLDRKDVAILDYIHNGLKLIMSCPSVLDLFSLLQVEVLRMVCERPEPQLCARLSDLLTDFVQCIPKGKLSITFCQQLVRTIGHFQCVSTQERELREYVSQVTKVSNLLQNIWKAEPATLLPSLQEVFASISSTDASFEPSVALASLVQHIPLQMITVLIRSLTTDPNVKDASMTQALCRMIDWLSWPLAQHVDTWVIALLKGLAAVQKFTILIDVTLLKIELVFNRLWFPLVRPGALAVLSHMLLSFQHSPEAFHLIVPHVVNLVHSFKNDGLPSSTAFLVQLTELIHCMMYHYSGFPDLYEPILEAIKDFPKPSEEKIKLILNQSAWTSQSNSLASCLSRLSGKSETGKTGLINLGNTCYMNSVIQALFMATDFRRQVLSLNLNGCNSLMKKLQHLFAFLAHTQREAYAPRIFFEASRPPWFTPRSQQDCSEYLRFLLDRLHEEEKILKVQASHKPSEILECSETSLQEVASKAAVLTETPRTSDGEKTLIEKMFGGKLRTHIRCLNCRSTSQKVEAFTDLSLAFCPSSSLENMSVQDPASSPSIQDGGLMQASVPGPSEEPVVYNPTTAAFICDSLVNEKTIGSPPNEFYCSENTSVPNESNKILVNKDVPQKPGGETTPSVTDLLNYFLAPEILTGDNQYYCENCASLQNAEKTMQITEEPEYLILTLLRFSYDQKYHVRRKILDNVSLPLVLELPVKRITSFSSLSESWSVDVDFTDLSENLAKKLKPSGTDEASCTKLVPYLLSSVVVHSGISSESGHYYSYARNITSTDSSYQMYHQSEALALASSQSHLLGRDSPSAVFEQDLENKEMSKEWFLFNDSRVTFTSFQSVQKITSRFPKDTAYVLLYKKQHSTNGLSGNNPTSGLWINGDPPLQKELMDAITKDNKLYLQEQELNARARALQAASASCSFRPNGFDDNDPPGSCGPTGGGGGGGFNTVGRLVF
How it was run: as §1

[4] = molecular target: T3, USP39 (UniProt Q53GS9)
T3 sequence (whole entry): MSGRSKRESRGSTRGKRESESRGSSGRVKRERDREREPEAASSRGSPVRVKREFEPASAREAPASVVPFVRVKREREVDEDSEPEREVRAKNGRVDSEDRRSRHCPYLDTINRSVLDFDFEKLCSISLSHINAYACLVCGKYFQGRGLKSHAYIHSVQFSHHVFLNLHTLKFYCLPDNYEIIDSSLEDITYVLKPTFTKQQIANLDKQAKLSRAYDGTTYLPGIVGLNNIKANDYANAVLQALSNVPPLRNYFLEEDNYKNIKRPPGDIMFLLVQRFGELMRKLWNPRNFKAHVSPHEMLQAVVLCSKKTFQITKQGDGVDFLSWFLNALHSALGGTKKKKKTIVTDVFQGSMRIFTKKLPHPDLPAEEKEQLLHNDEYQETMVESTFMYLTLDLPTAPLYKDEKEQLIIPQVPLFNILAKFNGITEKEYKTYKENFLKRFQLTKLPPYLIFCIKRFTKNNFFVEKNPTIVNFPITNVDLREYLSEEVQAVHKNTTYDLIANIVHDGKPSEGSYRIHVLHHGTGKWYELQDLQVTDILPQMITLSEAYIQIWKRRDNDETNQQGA
How it was run: as §1

[5] = molecular target: T4, USP4 (UniProt Q13107)
T4 sequence (whole entry): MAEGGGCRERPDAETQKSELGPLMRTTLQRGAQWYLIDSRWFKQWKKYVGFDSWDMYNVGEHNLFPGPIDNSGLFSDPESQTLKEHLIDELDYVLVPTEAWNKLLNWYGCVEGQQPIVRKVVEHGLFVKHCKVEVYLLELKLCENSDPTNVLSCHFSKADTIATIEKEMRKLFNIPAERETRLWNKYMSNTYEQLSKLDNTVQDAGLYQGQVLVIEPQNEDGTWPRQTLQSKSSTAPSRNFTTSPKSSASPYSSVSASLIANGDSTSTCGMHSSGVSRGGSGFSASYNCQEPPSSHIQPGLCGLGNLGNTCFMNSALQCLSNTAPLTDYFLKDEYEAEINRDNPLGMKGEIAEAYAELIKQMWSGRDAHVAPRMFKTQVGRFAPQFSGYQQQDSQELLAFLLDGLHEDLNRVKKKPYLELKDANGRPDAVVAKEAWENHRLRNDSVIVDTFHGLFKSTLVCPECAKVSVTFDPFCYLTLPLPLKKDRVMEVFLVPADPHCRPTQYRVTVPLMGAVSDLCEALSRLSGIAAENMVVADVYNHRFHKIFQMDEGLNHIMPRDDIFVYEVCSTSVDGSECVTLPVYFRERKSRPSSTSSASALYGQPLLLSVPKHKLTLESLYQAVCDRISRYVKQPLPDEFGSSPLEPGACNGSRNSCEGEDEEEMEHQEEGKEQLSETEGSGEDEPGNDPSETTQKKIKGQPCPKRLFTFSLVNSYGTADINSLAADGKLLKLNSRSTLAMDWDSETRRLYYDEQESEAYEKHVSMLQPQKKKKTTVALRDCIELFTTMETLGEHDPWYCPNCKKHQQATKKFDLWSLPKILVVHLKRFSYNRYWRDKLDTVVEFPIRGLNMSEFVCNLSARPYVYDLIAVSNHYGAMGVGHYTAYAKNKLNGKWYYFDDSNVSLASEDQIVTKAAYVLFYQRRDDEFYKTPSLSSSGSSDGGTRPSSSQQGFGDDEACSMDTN
How it was run: as §1

Measured: log2 ratio of Biotin-Ahx-Ub-VS probe labelling

Sequence of USP34 (Q70CQ2 whole entry, the tested form may be a part): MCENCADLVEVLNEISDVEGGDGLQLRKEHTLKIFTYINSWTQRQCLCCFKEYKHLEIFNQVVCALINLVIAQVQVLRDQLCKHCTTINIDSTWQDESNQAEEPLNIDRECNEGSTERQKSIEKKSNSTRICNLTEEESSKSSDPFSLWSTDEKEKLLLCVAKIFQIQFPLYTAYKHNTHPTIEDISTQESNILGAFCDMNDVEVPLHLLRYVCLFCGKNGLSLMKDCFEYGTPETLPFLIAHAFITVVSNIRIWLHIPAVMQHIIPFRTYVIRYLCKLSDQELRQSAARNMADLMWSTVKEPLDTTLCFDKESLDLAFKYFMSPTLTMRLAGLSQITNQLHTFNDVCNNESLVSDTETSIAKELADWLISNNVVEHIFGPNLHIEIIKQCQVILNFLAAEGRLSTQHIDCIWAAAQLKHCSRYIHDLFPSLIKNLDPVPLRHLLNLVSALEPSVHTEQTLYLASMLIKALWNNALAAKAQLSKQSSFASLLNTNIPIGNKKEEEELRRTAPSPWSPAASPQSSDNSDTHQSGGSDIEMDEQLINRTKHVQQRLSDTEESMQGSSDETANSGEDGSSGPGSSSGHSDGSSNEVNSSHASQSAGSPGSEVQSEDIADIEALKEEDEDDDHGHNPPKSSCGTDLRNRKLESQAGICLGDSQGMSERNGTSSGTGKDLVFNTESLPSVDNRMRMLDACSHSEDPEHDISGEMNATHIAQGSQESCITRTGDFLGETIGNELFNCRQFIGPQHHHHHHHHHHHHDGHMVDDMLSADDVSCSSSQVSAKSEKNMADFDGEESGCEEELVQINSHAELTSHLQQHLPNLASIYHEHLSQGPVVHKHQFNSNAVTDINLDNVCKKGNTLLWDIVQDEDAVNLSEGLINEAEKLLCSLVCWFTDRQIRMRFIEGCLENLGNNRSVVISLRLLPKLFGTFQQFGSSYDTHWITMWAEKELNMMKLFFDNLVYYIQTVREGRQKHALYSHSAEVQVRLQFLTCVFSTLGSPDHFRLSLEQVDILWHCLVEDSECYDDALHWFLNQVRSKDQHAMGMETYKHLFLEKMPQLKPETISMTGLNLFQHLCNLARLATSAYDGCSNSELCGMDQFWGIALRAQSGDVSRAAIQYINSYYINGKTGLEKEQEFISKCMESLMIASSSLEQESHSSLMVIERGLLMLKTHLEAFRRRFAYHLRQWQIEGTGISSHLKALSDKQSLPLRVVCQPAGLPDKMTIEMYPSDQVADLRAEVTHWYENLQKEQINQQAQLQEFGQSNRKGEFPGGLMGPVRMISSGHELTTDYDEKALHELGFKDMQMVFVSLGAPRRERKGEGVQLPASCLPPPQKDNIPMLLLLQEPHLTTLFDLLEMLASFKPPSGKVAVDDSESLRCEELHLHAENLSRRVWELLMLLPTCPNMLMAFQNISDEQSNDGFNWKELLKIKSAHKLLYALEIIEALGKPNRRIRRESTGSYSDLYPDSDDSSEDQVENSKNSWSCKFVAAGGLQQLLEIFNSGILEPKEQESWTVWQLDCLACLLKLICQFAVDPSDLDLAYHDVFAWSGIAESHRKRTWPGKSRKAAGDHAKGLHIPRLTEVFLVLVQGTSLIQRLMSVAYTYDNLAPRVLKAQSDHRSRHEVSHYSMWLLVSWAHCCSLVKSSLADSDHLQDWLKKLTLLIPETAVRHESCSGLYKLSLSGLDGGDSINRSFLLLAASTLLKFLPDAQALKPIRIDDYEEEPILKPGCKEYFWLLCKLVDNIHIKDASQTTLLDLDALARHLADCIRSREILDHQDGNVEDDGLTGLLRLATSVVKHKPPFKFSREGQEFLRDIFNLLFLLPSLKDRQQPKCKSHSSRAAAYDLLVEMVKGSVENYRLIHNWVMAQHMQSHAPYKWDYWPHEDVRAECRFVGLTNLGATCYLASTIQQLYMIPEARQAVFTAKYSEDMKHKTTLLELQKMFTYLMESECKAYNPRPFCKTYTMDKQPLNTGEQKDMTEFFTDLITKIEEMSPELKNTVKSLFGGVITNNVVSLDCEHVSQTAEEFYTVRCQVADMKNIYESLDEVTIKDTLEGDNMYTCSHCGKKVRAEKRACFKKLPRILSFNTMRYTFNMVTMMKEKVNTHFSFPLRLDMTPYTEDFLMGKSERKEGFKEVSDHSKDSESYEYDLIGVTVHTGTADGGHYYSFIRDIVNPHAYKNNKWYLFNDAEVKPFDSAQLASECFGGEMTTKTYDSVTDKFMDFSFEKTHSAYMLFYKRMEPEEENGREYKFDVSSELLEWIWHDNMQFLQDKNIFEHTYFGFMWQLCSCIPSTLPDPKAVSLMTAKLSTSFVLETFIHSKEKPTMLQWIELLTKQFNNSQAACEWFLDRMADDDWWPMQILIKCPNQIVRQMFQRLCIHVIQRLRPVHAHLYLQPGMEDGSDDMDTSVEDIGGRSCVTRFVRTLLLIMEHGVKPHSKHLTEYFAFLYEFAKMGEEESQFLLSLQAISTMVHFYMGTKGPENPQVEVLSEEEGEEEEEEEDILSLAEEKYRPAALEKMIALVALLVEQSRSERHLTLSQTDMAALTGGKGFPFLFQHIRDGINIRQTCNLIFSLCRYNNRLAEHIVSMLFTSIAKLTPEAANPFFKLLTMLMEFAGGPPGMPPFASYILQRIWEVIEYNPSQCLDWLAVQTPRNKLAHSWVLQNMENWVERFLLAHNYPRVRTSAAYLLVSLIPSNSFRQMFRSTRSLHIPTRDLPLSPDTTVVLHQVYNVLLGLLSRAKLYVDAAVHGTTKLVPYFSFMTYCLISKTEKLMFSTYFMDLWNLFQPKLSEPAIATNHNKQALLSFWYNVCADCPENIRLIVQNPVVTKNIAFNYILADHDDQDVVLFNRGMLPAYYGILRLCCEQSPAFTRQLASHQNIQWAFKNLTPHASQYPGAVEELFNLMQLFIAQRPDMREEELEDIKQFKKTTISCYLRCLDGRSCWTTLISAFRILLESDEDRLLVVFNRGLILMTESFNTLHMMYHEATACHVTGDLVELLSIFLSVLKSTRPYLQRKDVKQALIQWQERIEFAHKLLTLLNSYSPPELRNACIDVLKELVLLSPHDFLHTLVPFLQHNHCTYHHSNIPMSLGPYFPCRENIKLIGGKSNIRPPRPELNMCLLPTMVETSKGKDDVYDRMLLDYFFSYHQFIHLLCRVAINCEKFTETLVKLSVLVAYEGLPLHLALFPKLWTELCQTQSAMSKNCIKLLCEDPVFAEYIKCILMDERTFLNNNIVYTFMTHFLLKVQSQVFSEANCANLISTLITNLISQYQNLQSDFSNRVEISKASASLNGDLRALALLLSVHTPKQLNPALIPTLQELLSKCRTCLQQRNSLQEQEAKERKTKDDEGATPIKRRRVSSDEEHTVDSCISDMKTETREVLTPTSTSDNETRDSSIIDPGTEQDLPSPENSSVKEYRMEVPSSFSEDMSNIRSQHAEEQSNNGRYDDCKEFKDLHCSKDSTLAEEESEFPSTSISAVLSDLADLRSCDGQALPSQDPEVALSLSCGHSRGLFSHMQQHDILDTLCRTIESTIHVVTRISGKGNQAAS

O=C(CCl)N1CCOC2(CCC2)C1
inactive: [1] 0.118 | [2] 0.102 | [3] 0.253 | [4] 0.11 | [5] -0.266

— the supplement of paper PMC11732987, “Enantioselective OTUD7B fragment discovery through chemoproteomics screening and high-throughput optimisation” (Communications Chemistry, 2025)
